# Screening data as filed in PubChem BioAssay.
# A selection: hits, their analogues and other compounds. The true share with any hit is near 0.45%.
# TexasRed fluor: Texas Red fluorescence interference in TRb-SRC2 counter-screen; TRb/SRC2 Texas Red total fluorescence interference; actives 0.29% (n = 280,000); Potency, µM (series often up to 106 µM), for inactives: at the top dose fluorescence change, negative = quenching; active = well fitted curve in either direction with a large enough effect; inconclusive = small, poorly fitted or top-dose-only effect; also: potency is read from the fitted curve at half-maximal effect; % is scaled to controls: 0 for no effect and ±100 for the full control effect
#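 Flags fluorescent or light-absorbing compounds by total fluorescence, S + 2P, at 555 nm excitation and 632 nm emission. Mixture: 20 nM Texas Red SRC2 peptide, 0.6 uM human TRb LBD, 1 uM T3, 5% DMSO; compound exposure 5 h at ambient temperature.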
# TRb SRC2 PPI: disrupts binding of human TR beta to SRC2; Potency, µM (titrated, usually from 106 µM), without a hit: at the highest dose activity change, negative = inhibition, usual class: inhibitors; P10828; actives 0.065% (n = 280,000); TRbeta-SRC2 peptide binding, fluorescence polarization; receptor liganded with 1 µM T3;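 also: potency is read from the fitted curve at half-maximal effect; plate controls were bound peptide for no effect and peptide without receptor for full effect; nearly all actives have a fitted effect of over 50% in size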
#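 Polarization signal, normalized between peptide-alone and full complex controls, measured compound effects on T3-liganded human TRb LBD (0.6 uM) binding 20 nM Texas Red SRC2 peptide after 5 hr.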
# a7 integrin act: activates integrin-mediated alleviation for muscular dystrophy; alpha7betagal myoblasts, beta-gal FDG fluorescence, 48 h; Potency, µM (top dose mostly 38.3 µM), for the others: at the top dose activation, actives largely listed as activators; actives 0.064% (n = 350,000); AID 624291;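 also: potency is read from the fitted curve at half-maximal effect; 100% = response of the positive control SU9516; nearly all actives have a fitted effect of over 60% in size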
#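 alpha7betagal+/- myoblasts (passage 13, 250/well) treated 48 h at 37C with compounds at 1:260 dilution of DMSO stock. Lysed, then beta-galactosidase activity read as FDG fluorescence (ex 480/em 540) after 30 min, with pre-read for autofluorescence.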
# RGS12 GoLoco inh-1: blocks human Gai1 binding to RGS12 GoLoco peptide, red readout; Gai1:RGS12 GoLoco peptide FP, rhodamine, 10 min; Potency, µM (doses to about 61.6 µM), for inactives: top-dose activity, negative = inhibition, hits mostly inhibitors; actives 0.44% (n = 230,000); AID 880; active = well fitted inhibition curve with a large enough effect, not every such curve was filed as active; inactive = no such curve, though single readings can be large or run the other way; also: potency is read from the fitted curve at half-maximal effect; % is scaled to controls: 0 for no effect and ±100 for the full control effect; nearly all actives have a fitted effect of over 30% in size
# CBFb RUNX1 block: blocks binding between human CBF-beta and RUNX1; 230,000 tested, under 10 active; AlphaScreen CBFb-His/RUNX1-biotin binding, biochemical; Potency, µM (titrated, usually from 59.8 µM), for inactives: top-dose activity, negative = inhibition, hits mostly inhibitors; also: % of control where 0% means no effect
# Target sequence (Q01196 whole entry, looked up): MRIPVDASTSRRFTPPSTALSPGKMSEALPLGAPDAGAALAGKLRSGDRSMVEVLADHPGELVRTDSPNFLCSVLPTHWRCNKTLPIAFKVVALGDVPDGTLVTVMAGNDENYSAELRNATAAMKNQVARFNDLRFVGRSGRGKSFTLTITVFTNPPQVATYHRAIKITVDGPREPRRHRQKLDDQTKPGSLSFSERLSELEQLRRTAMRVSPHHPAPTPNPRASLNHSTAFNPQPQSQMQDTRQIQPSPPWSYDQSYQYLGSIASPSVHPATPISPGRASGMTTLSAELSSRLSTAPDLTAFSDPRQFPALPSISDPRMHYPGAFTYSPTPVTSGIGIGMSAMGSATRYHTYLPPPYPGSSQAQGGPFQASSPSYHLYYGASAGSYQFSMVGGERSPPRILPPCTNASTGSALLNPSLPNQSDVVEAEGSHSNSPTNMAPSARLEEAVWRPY
# Target sequence (Q13951 whole entry, looked up): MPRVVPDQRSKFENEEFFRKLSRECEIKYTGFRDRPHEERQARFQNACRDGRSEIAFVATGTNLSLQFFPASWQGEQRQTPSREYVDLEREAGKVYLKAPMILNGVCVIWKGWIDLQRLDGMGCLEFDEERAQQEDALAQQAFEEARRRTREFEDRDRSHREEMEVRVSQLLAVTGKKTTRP
#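 AlphaScreen proximity signal reports loss of binding between His-tagged CBF-beta and biotin-labelled RUNX1, each at 30 nM. Proteins are pre-associated for 20 minutes, compounds added for 15 minutes, then beads for 90 minutes, all at ambient temperature.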
# ERG Ets-DNA blk: blocks human ERG Ets domain binding to DNA | P11308 | fluorescence polarization, His-ERG Ets domain / labelled DNA | Potency, µM (titrated, usually from 76.9 µM), for inactives: top-dose FP activity, negative = inhibition, hits mostly inhibitors | actives 0.028% (n = 370,000); active = well fitted inhibition curve with a large enough effect in the polarisation, with a control signal flat; inconclusive = small, poorly fitted or top-dose-only effect, or effect the other way, or a change in a side signal; inactive = no such curve, though single readings can be large or run the other way; the % refers to the polarisation;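 also: polarization taken with two DNA probes labelled with fluorescein and Texas red; potency is read from the fitted curve at half-maximal effect; % of control where 0% means no effect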
#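 His-tagged ERG Ets domain (1 uM in the protein solution; 300mM KCl, 50mM Tris-HCl, 1mM EDTA, 1mM DTT, pH 7.5) received compound, then a probe mix of 5 nM fluorescein-DNA and 100nM Texas-615-DNA. Fluorescence polarization was read for both dyes.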
# RGS12 GoLoco inh-2: RGS12 (human) GoLoco motif inhibition, red FP; Gai1/rhodamine-RGS12 GoLoco peptide fluorescence polarization; actives 50% (n = 110); shares compounds with RGS12 GoLoco inh-1; Potency, µM (titrated, usually from 57.1 µM), without a hit: at the highest dose activity, negative = inhibition, actives largely listed as inhibitors
# Starred values were filed as active, the others as inactive; u = inconclusive; x = not tested or not shown; ! = a repeat was not active; [ ] = remark or other dose. Unless noted, calls follow the shape of the dose curve; as a rule, active = well fitted curve in the direction sought with a large enough effect; inconclusive = small, poorly fitted or top-dose-only effect, or another doubt; inactive = no such curve, though single readings can be large; an effect the other way counts as inactive or inconclusive.
SMILES,TexasRed fluor,TRb SRC2 PPI,a7 integrin act,RGS12 GoLoco inh-1,CBFb RUNX1 block,ERG Ets-DNA blk,RGS12 GoLoco inh-2
Cc1cc(C)c2c(=O)n(CC(=O)Nc3cccc(F)c3)sc2n1,-8.6%,1.6%,-72.4%,31.6µM*,10.4%,-4.1%,31.6µM*
O=C1c2ccccc2C(=O)N1CC(O)COCc1ccccc1 (configuration not stated),-2.4%,-8.3%,20.1%,6.2%,3.5%,x,x
Cc1ccc(NC(=O)Cn2c(C)cc(C)c(C#N)c2=O)c(Cl)c1,0.5%,-6.5%,20.1%,-0.2%,4.9%,-12.2%,x
O=[N+]([O-])c1ccc(C(=S)N2CCN(c3ccc(F)cc3)CC2)cc1,0.4%,2.5%,-46.8%,0.3%,u,1.5%,x
Cn1nnnc1SCC(=O)N1CCN(c2ccc(Cl)cc2)CC1,-0.2%,-5.4%,-17.8%,-37.4%,8.1%,5.3%,14.1µM*
O=C(O)c1ccncc1.O=C(O)c1ccncc1.[Cl][Pt]([Cl])([Cl])[Cl],x,x,x,-10.0%[14.2 µM],x,x,x
O=C1c2ccc3c4c(ccc(c24)C(=O)N1CCCCO)C(=O)N(CCCCO)C3=O,8.6%,-12.9%,-58.1%,25.1µM*,-27.1%,u,11.2µM*
COC(=O)[C@@H](NC(=O)N1CCc2nc(-c3ccccc3)c3c(c2C1)CO[C@@H](C)C3)C(C)C,-3.3%[11.2 µM],5.9%[11.2 µM],x,-1.4%[14.2 µM],4.9%[13.1 µM],x,x
Cc1ccc(NC(=O)CSc2nnc(-c3ccc(S(=O)(=O)N4CCOCC4)cc3)n2C)cc1,-3.6%,-2.8%,-5.8%,-50.0%,2.5%,8.0%,4.1%
Cc1ccc(NC(=O)Cn2sc3nc(C)cc(C)c3c2=O)c(Cl)c1,-4.7%,5.8%,2.3%,17.8µM*,7.0%,-1.5%,11.2µM*
C=CC1=C2C=C(C3CC3)N(Cc3ccco3)C=C2C(=O)C(C)(OC(=O)c2ccco2)C1=O (configuration not stated),-3.9%[11.2 µM],2.5%[11.2 µM],x,3.2%[14.2 µM],6.5%[13.1 µM],x,x
O=C(COc1ccc(Cl)cc1)N1CCN(Cc2ccc3c(c2)OCO3)CC1,-1.8%,3.6%,42.6%,22.4µM*!,-7.4%,3.0%,9.0%[0.0121 µM]
CCOCc1cnc(C)nc1NCC(=O)c1c(C)n(C)c2ccc(OC)cc12,0.0%,3.2%,-10.1%,5.01µM*,-4.4%,-5.4%,25.1µM*
CCCCCCCCCCCCCO,-1.3%[201 µM],4.3%[201 µM],x,x,x,x,x
C=CCN1c2ccccc2[C@]23C[C@@H](C(=O)OC)N(S(=O)(=O)CCCC)C2=NC(C(=O)OC)=C(C(=O)OC)[C@H]13,0.0%[11.2 µM],2.3%[11.2 µM],x,0.0%[14.2 µM],0.1%[13.1 µM],x,x
Cc1c(-c2ccccc2)oc2nc3c(c(=O)n(C)c(=O)n3C)n12,-0.2%,8.4%,x,-11.4%,9.0%,x,x
CC[N+]1(C)CCC(=C2c3ccccc3CC(=O)c3sccc32)CC1 (configuration not stated),-1.6%,-9.5%,11.8%[7.66 µM],-2.0%,2.9%,-21.6%,x
COc1ccccc1N1C(=O)C=C(Sc2nc(C)cc(C)n2)C1=O,16.7%,6.4%,-22.1%,1.41µM*,-12.8%,u,u
O=C1c2cccc3c([N+](=O)[O-])ccc(c23)C(=O)N1c1ccccn1,-4.4%,6.8%,-2.9%,28.2µM*,-5.4%,-2.6%,-5.3%
Cn1cc(/C=C2\SC(=S)N(NC(=O)c3ccccc3Cl)C2=O)c2ccccc21,2.3%,-11.0%,-9.7%,-82.0%,6.5%,-10.9%,x
COc1ccc(C2=C(C)C(=O)N(Cc3ccc(C(=O)NCc4ccc(C)cc4)cc3)S2(=O)=O)cc1,0.1%,2.0%,x,x,x,2.5%,x
C=CCOC(=O)N[C@@H](c1ccc(Br)cc1)C(C(C)=O)C(C)=O,-2.0%,4.0%,x,-1.9%,-6.5%,x,x
CCOc1ccc(NC(=O)Cn2sc3nc(C)cc(C)c3c2=O)cc1,-4.7%,-2.7%,5.7%,15.8µM*,2.9%,-8.7%,u
Cc1cc(C)c2c(=O)n(CC(=O)Nc3ccc(Cl)cc3)sc2n1,-6.6%,-1.8%,-56.3%,25.1µM*,5.7%,-3.0%,u
COC(=O)c1ccc(NC(=O)CSc2ccccn2)cc1,0.2%,9.5%,13.2%,12.6µM*,-2.4%,-10.9%,u
Cc1n(CC(O)COC2CCCCC2)c2ccccc2[n+]1C (configuration not stated),-1.1%,-17.4%,-4.4%,7.08µM*,2.6%,-2.3%,15.8µM*
CCCCNc1ccc2c3c(cccc13)C(=O)N(CCCC)C2=O,0.1%,-3.7%,-172.9%,14.1µM*,u,u,14.1µM*
Cn1c(=O)c2[nH]c(N3CCN(c4cccc(O)c4)CC3)nc2n(C)c1=O,-2.4%,1.2%,-32.2%,1.1%,-6.6%,1.5%,x
CCc1n(CC(O)COCc2ccccc2)c2ccccc2[n+]1C (configuration not stated),-0.3%,6.8%,9.4%,3.16µM*,4.3%,6.6%,15.8µM*
